Screening data from PubChem.
In the library only some 5.7% were active in any assay of this set; here they are far more common.
IL1B secr inh – inhibitors of inflammasome signaling (IL-1 beta secretion) | activity change, % at 57.5 µM | AID 743279 | THP-1 LPS/ATP IL-1B secretion, AlphaLISA, 16 h; hits give low values | actives 4.7% (n = 360,000); in the data active = activity change below about -50%; inconclusive = mostly about -30% to -49%; note: % is set by controls: 0 for no effect and ±100 for the full control effect
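THP-1 cells pretreated 1 hr with compounds (up to 57.5 uM final), then stimulated with LPS (250 ng/mL final) plus ATP (1.25 mM final); secreted IL-1B measured by AlphaLISA after 16 hr, decreased signal indicating inhibition.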
TGFb SMAD3 inh – inhibitors of TGF-b signaling | HepG2 CAGA-GFP TGF-b/SMAD3 reporter, GFP fluorescence, 18 h; TGF-beta stimulated, 500 pg/mL final | Potency, µM (highest dose often 46.1 µM), inactives show at the top dose activity, negative = inhibition, most hits filed as inhibitors | actives 1.2% (n = 410,000); note: potency is the fitted concentration of half-maximal effect; % is set by controls: 0 for no effect and ±100 for the full control effect; nearly all actives have a fitted effect of over 65% in size
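GFP signal (ex488/em500-530) from TGF-beta-stimulated HEPG2 CAGA-GFP cells, 500 pg/mL final, 18 h at 37 degrees C in DMEM plus 1% FBS, normalized to unstimulated and DMSO-stimulated controls.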
ATXN2 expr inh – inhibitors of ATXN2 expression; HEK-293 ATXN2-luciferase reporter, luminescence, 24 h; Potency, µM (highest dose often 57 µM), for inactives: at the top dose activity change, negative = inhibition, usual class: inhibitors; actives 0.72% (n = 360,000); AID 1745845; note: potency is the fitted concentration of half-maximal effect; % is set by controls: 0 for no effect and ±100 for the full control effect; nearly all actives have a fitted effect of over 55% in size
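ATXN2-luciferase reporter cells (luciferase flanked by upstream and downstream ATXN2 gene portions) were treated 24 h at 37 °C with compounds at up to 57 uM. SteadyGlo luminescence gave expression; GF-AFC fluorescence gave viability.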
S2 tox – cell viability loss in ATXN counter-screen; actives 0.49% (n = 400,000); Potency, µM (titrated, usually from 56.7 µM), usual class: cytotoxic; S2 cells (HEK-293 line with an ATXN2-luciferase reporter) viability, CellTiter-Fluor protease fluorescence, 24 h; note: potency is the fitted concentration of half-maximal effect; nearly all actives have a fitted effect of over 40% in size
HepG2 tox – counter-screen for TGF-b inhibitors: cytotoxicity in HepG2 cells; actives 0.76% (n = 410,000); HepG2 CAGA-GFP viability, ATP luminescence, 18 h; AID 588856; Potency, µM (titrated, usually from 46.1 µM), for the others: at the highest dose activity change, negative = cytotoxicity, actives largely listed as cytotoxic; note: potency is the fitted concentration of half-maximal effect
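CellTiter-Glo luminescence gave cytotoxicity after 18 hours at 37 degrees C. The cells were HepG2 CAGA-GFP in 1% FBS DMEM, stimulated with 500 pg/mL TGF-beta after compound addition. %Activity was normalised to no-cell wells (complete cell-killing) and DMSO (no toxicity), and curves were fitted and classified.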
The depositor's hits bear a star; i = inactive; ? = inconclusive; . = no result given; ! = not confirmed by another sample; [ ] = dose if it differs, or a comment. Unless noted, calls come from the whole dose curve; as a rule, active = well fitted curve in the direction sought with a large enough effect; inconclusive = small, poorly fitted or top-dose-only effect, or another doubt; inactive = no such curve, though single readings can be large; an effect the other way counts as inactive or inconclusive.

SMILES | IL1B secr inh | TGFb SMAD3 inh | ATXN2 expr inh | S2 tox | HepG2 tox
OCCNc1ncnc2c1c(-c1ccccc1)c(-c1ccccc1)n2Cc1ccco1 | -13 | 3% | -1% | i | -44%
CCN(CC)CCCNC(=O)CSc1c2c(nc3cc(Cl)ccc13)CCCC2 | 0 | 11µM* | ? | . | 22µM*
CCc1nc2ccc(C(=O)Nc3cccc(OC)c3)cn2c1N(C)CCCc1ccccc1 | -51* | ? | -11% | ? | -33%
COCCn1nnnc1C(C(C)C)N(Cc1cccnc1)Cc1cc2cc(OC)ccc2[nH]c1=O (stereo unspecified) | -10 | 25% | 3% | i | -8%
Cc1cc(NCCCN2CCOCC2)n2nc(C)c(-c3ccc(F)cc3)c2n1 | -57* | -1% | -5% | i | -42%
Cc1ccc(Nc2cc(C)nc3c(C)cccc23)cc1 | -88* | ? | -4% | i | -21%
CC1(NC(=O)CCc2ccccc2)CCN(CCCc2ccccc2)C1=O (stereo unspecified) | 24 | -15% | 12% | i | -18%
C=CC[C@@H](CC(=O)N(CCO)Cc1ccccc1)C(=O)N[C@@H](COC(=O)[C@@H](CC=C)Cc1ccc(F)cc1)Cc1c[nH]c2ccccc12 | -52* | ? | -9% | ? | -18%
Nc1ncnc2c1ncn2[C@@H]1O[C@H](CNCc2c(OCc3ccccc3F)ccc3ccccc23)[C@@H](O)[C@H]1O | -58* | ? | -27% | ? | -16%
O=C(CCl)Nc1cccc(Oc2ccccc2)c1 | -106* | 8.9µM* | 9.5µM* | . | -92%
O=C(/C=C/c1ccc(Cl)cc1Cl)c1ccc[nH]1 | -86* | ? | . | i | -91%
COC(=O)[C@@]1(Cc2ccc(F)cc2)[C@H]2c3cc(C(=O)N4CCCC4)n(C)c3C[C@H]2CN1C(=O)c1ccccc1 | -54* | . | -24% | i | .
CC(C)=CCC/C(C)=C/CNC(=O)C[C@H]1C[C@H](C(=O)N(C(C)C)C(C)C)[C@@]2(C)c3[nH]c4cc(-c5ccco5)ccc4c3CCN2C1=O | -65* | 13µM* | ? | ? | -46%
COc1cccc(-c2ccc(NC(=O)C3CCCN(Cc4cnn(C(C)C)c4)C3)cc2)c1 (stereo unspecified) | -79* | ? | ? | i | -62%
CCOc1ccc(NC(C(=O)Nc2cccc(C(C)=O)c2)c2ccccc2)cc1 (stereo unspecified) | 0 | -7% | -11% | i | -5%
Cc1nn(C)c(C)c1/C=C(/C(=O)C(C)(C)C)n1cncn1 | -57* | -19% | -18% | i | 5%
CCOC(=O)c1c(C)nc2c(c1-c1cc(OC)ccc1OC)C(=O)c1ccccc1-2 | 0 | -28% | . | . | 1%
CSC1=NC(=O)/C(=C/c2ccc(SC)cc2)S1 | ? | -1% | ? | ? | -15%
COc1ccc(C(=O)c2c(C(F)(F)F)oc3c2C(=O)c2ccccc2C3=O)cc1OC | ? | 4µM* | ? | 28µM* | 3.5µM*
CCc1ccc2nc(SCC(=O)N3CC(=O)Nc4ccccc43)c(C#N)cc2c1 | 56 | 0% | 4% | ? | -14%
COc1ccc(S(=O)(=O)N(CCc2ccccc2)CC(=O)NCc2ccccc2)cc1OC | . | -21% | -24% | i | -17%
COc1ccc2[nH]c3c(Cl)ncnc3c2c1 | ? | -1% | 0% | i | -17%
COc1ccc(C=CC(=O)c2ccc(OC)c(OC)c2)cc1O | -65* | ? | . | ? | -26%
O=C1CCCC2=C1C(c1ccc(Cl)cc1)C1C(=O)c3ccccc3C1=N2 (stereo unspecified) | -55* | ? | ? | ? | -24%
CC1(O)CC(c2ccc(Cl)cc2)=NN1C(=O)c1ccc([N+](=O)[O-])cc1 (stereo unspecified) | -88* | ? | ? | i | -38%
SMILES | IL1B secr inh | TGFb SMAD3 inh | ATXN2 expr inh | S2 tox | HepG2 tox
CC1=NN(C(=O)Cc2ccc([N+](=O)[O-])cc2)C(O)(C(F)(F)C(F)(F)F)C1 (stereo unspecified) | 71 | 11µM* | . | ? | -70%
CCOc1ccccc1CNC(=O)c1ccc(N2Cc3ccccc3Oc3ncccc32)s1 | . | ? | . | . | -24%
N#C/C(=C\c1c(Cl)cccc1Cl)c1nc2ccccc2[nH]1 | -93* | 0% | 1% | i | -14%
COc1ccc(-c2nc3n(n2)C(c2ccc(OC)cc2)C(C(=O)Nc2cccnc2)=C(C)N3)cc1 (stereo unspecified) | . | 0% | -7% | i | 2%
COc1cccc(CNS(=O)(=O)c2ccc3[nH]c4c(c3c2)CCCCC4)c1 | . | ? | ? | ? | 22µM*
c1ccc(-c2cn3nc(-c4ccccc4)c(-c4ccccc4)nc3n2)cc1 | -55* | 57% | 7% | . | 2%
COc1cc(-c2cc(C)c3cccc(OC)c3n2)cc2c1OCCN(C(=O)CC1NC(=O)c3ccccc31)C2 (stereo unspecified) | . | . | . | i | .
Cc1cc(Br)cc2c1NC(=O)C2(c1c(C)n(C)n(-c2ccccc2)c1=O)c1c(C)n(C)n(-c2ccccc2)c1=O | 10 | -1% | ? | ? | -29%
Cc1ccc(CNC(=O)[C@]2(C(F)(F)F)C[C@H](CCc3ccccc3)CCCO2)o1 | . | -10% | . | . | -21%
CNC(=S)N=Nc1c(O)[nH]c2ccccc12 | 10 | 0% | 1% | i | -19%
CCOC(=O)/C=C/C(=O)OCC(=O)Nc1cccc(Br)c1 | -62* | -3% | 3% | i | -13%
Cc1noc(C)c1COc1ccc(C(=O)NCc2cccs2)cc1 | -99* | 2% | -2% | i | -56%
CCCc1[nH]nc2c1C(C1CCCCC1)C(C#N)=C(N)O2 (stereo unspecified) | -95* | ? | -29% | ? | -33%
O=C(CCl)NC1CCCc2ccccc21 (stereo unspecified) | -98* | 1% | 7% | i | 1%
c1ccc(C[C@H]2CNCCN2CC2CCCCC2)cc1 | -24 | 6% | -2% | i | -11%
COc1ccc(Cl)cc1N/C(N)=N/c1nc(C)cc(C)n1 | 15 | -3% | -5% | i | 1%
Cc1cc(C)c2c(c1)SC1=NC(c3ccccc3)(C(F)(F)F)NC(=O)N12 (stereo unspecified) | -56* | 22% | 18% | i | -12%
Cc1ccccc1C(=O)Nc1ccc2nc(SCC(=O)N3CCc4ccccc43)sc2c1 | . | -9% | 4% | i | 0%
CCc1ccc(S(=O)(=O)/N=C2/C=C(Sc3ncn[nH]3)C(=O)c3ccccc32)cc1 | -99* | 1.4µM* | 16µM* | ? | 2µM*
OC(c1cccc(Cl)c1)c1ncc(-c2ccc3ccccc3c2)[nH]1 (stereo unspecified) | -8 | ? | 13% | i | -49%
CCCCCn1c2c(c(=N)c3ccccc31)CCC2 | ? | ? | ? | i | -51%
Cc1cc(C)cc(N(C(=O)c2csnn2)C(C(=O)NC(C)(C)C)c2ccccn2)c1 (stereo unspecified) | 0 | -3% | -16% | i | -14%
COc1c(C)cc(C(O)c2ncc(-c3ccccc3)[nH]2)cc1C (stereo unspecified) | -60* | 36% | -6% | i | 9%
